# According to PubChem BioAssay (Tox21):
# Records with an inconclusive call do not appear. Unmarked numbers belong to inactive results. Calls of active or inactive are those of the source. Calls come from the whole dose curve.
# Target: Peroxisome proliferator-activated receptor delta (Homo sapiens) (UniProt Q03181)
# Assay: qHTS assay to identify small molecule agonists of the peroxisome proliferator-activated receptor delta (PPARd) signaling pathway (AID 743212)
# Conditions: HEK293H PPARd-UAS-bla, beta-lactamase FRET ratio, 17 h; series mostly up to 62.6 µM; activation: at the top concentration
# Excerpt: U.S. Tox21 Program National Center for Advancing Translational Sciences [NCATS] NIH Chemical Genomics Center [NCGC] U.S. Environmental Protection Agency [EPA] National Institutes of Environmental Health Sciences [NIEHS] National Toxicology Program [NTP] U.S. Food and Drug Administration [FDA] Tox21 Assay Overview: The peroxisome proliferator-activated receptors (PPARs) are lipid-activated transcription factors of the nuclear receptor superfamily with three distinct subtypes namely PPAR alpha, PPAR delta (PPARd) and PPAR gamma. All these subtypes heterodimerizes with Retinoid X receptor (RXR) and have different physiological functions. […] To identify the compounds that activate PPAR-delta signaling, GeneBLAzer PPAR delta UAS-bla HEK293H cell line (Invitrogen, Carlsbad, CA, USA) containing a beta-lactamase reporter gene under the control of an Upstream Activator Sequence (UAS) was used to screen the Tox21 compound library.
# Tox21 Assay Protocol Summary: PPARd-bla cells were dispensed at 3000 cells/6uL/well in 1536-well black wall/clear bottom plates using a Multidrop Combi (Thermo Fisher Scientific, Waltham, MA) dispenser. After the assay plates were incubated at 37 C and 5% CO2 for 5 h, 23 nL of compounds dissolved in DMSO, positive controls or DMSO only was transferred to the assay plate by a Pintool station (Kalypsys, San Diego, CA). The assay plates were incubated at 37C for 17 h. After 1 uL of LiveBLAzerTM B/G FRET substrate was added using a Bioraptr Flying Reagent Dispenser (FRD) workstation (Beckman Coulter, Indianapolis, IN, USA), the plates were incubated at room temperature for 2 h, and fluorescence intensity was measured by an Envision plate reader (PerkinElmer, Shelton, CT).
# % is set by controls: 0 for no effect and ±100 for the full control effect.
# Chain of Peroxisome proliferator-activated receptor delta (Homo sapiens) (Q03181 whole entry, looked up): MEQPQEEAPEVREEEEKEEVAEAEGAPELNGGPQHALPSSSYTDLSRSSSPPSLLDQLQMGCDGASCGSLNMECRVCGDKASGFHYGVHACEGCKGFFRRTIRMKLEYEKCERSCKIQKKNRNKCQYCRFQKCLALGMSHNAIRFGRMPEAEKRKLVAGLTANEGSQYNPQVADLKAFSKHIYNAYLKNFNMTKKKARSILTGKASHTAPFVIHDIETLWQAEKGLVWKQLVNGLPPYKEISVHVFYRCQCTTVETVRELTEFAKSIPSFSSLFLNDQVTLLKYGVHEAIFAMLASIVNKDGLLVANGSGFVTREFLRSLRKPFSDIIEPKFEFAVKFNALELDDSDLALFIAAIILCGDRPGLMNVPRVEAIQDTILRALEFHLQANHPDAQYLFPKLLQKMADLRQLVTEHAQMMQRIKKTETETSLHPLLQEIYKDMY
SMILES,activation,outcome
CCCCCCCCSC(=O)Oc1cc(Cl)nnc1-c1ccccc1,3.33%,–
C#CC(C)(C)O,1.87% [at 81.1 µM],–
OP(O)c1ccccc1,0.953% [at 81.1 µM],–
C[C@H]1CCCC(=O)CCC/C=C/c2cc(O)cc(O)c2C(=O)O1,-3.54% [at 29.1 µM],–
CC#Cc1cc(C)nc(Nc2ccccc2)n1,0.699%,–
CCN[C@@H](C)Cc1ccccc1,0.331% [at 81.1 µM],–
CC(C)C(C)(N)C#N (stereo not given),0.433%,–
O=C(O)C(Cl)Br (stereo not given),0.717% [at 81.1 µM],–
CNC(=O)NC(O)C(Cl)(Cl)Cl (stereo not given),-0.184%,–
CCN[C@@H](C)Cc1cccc(C(F)(F)F)c1,-1.56%,–
O=C1CC(=O)NC(=O)N1,0.276%,–
C#CCOC(=O)/C=C(C)/C=C/CC(C)CCCC(C)C (stereo not given),1.1%,–
CCCCOC(C)=O,-1.62% [at 81.1 µM],–
O=C(O)c1c(Cl)ccc2cc(Cl)cnc12,0.862%,–
O=c1[nH]oc2c1CCNC2,1.24%,–
BrCC1CO1 (stereo not given),2.33% [at 81.1 µM],–
CC(C)N(Cc1ccccc1)C(=O)C(C)(C)C,0.778%,–
CC(=O)CN(CC(C)=O)N=O,-1.67%,–
CCOC(=O)c1ncn2c1CN(C)C(=O)c1c(I)cccc1-2,-1.68%,–
CC(C)(N)Cc1ccc(Cl)cc1,0.922%,–

SMILES,activation,outcome
C=C(Cl)CCl,-4.15%,–
CC(C)(C)C(=O)C(Cl)Cl,2.57%,–
CCN[C@H](C)Cc1cccc(C(F)(F)F)c1,-0.585% [at 81.1 µM],–
Cn1c(N)nc2c3cccnc3ccc21,-0.221%,–
N[C@@H]1C[C@H]1c1ccccc1,5.7%,–
O=C/C=C/c1ccco1,1.17%,–
CCCCCCCC(=O)Cl,-2.79% [at 81.1 µM],–
C=CCCC#N,0.722%,–
COC(=O)[C@@H](N)CCCN/C(N)=N/[N+](=O)[O-],-1.21%,–
COc1ccc(C=O)cc1O,2.51% [at 81.1 µM],–
CCOC(=O)Nc1cccc(OC(=O)Nc2ccccc2)c1,0.872%,–
O=c1[nH]c2ccccc2o1,-3.74%,–
CC(Cc1ccccc1)NCCCCl (stereo not given),-0.301%,–
C1CN2CCC1CC2,1.78%,–
[O-][Br+2]([O-])O,1.52%,–
CC[C@@H](CO)NC(=O)[C@@H]1C=C2c3cccc4[nH]cc(c34)C[C@H]2N(C)C1,0.826%,–
CCOC(=O)CC(SP(=S)(OC)OC)C(=O)OCC (stereo not given),–,inactive
C=CCC1(C(C)CC)C(=O)NC(=O)NC1=O (stereo not given),2.38%,–
CN(C)C(=O)Oc1cc(OC(=O)N(C)C)cc(C(O)CNC(C)(C)C)c1 (stereo not given),0.65%,–
CCC(C)(C#N)N=NC(C)(C#N)CC (stereo not given),-0.261%,–
